Data reported in PubChem BioAssay (NCATS).
Where “and” joins values, the source holds several entries; their conditions need not be identical. Equal entries are not always repeated. Records with an inconclusive call do not appear. Entries that show only a call come without a potency. Calls of active or inactive are those of the source. Calls come from the whole dose curve; as a rule, active = well fitted curve in the direction sought with a large enough effect; inconclusive = small, poorly fitted or top-dose-only effect, or another doubt; inactive = no such curve, though single readings can be large; an effect the other way counts as inactive or inconclusive.

Assays:
[1] = tested on: Zika virus NS2B-NS3 protease; assay: Primary screen GU AMC qHTS for Zika virus inhibitors (AID 1347154); settings: Zika NS2B-NS3 unlinked protease, AMC fluorogenic substrate; series mostly up to 54.1 µM; note: nearly all actives have a fitted effect of over 70% in size; note: potency is the fitted concentration of half-maximal effect
Method in brief: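 Unlinked Zika NS2B hydrophilic domain–NS3 protease complex at 25 nM in 10 mM Tris-HCl pH 8.0, 0.01% Tween 20, with an AMC peptide substrate. Fluorescence change (340/450 nm) over 15 min at room temperature, normalized to controls, fitted to 4-parameter Hill.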

[2] = Confirmatory screen NINDS Rhodamine qHTS for Zika virus inhibitors (AID 1347161); settings: purified enzyme assay, Rhodamine110 substrate fluorescence, 15 min; series mostly up to 114 µM; note: nearly all actives have a fitted effect of over 60% in size; note: potency is the fitted concentration of half-maximal effect
Method in brief: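 Single-chain NS2B-NS3 protease, 25 nM, pH 8.0; compounds preincubated 15 min. Activity: Rhodamine110 release from 1.5 microM substrate over 15 min, room temperature, data fitted to 4-parameter Hill.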

[3] = tested on: Zika virus NS2B-NS3 protease (unlinked complex); assay: Primary screen GU Rhodamine qHTS for Zika virus inhibitors: Unlinked NS2B-NS3 protease assay (AID 1347159); settings: Recombinant ZIKV NS2B-NS3 protease, Rhodamine110 substrate fluorescence; series mostly up to 107 µM; note: nearly all actives have a fitted effect of over 60% in size; note: potency is the fitted concentration of half-maximal effect
Method in brief: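 Percent inhibition derives from the 15-min fluorescence change (ex 480, em 540 nm), normalized to no-enzyme and no-inhibitor wells. Reactions contained 25 nM NS2B-NS3 complex and 1.5 microM substrate in 10 mM Tris-HCl pH 8.0.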

[4] = tested on: Zika virus NS2B-NS3 protease (linked construct); assay: Primary screen NINDS Rhodamine qHTS for Zika virus inhibitors (AID 1347160); settings: purified NS2B-NS3 protease, Rhodamine110 substrate fluorescence; series mostly up to 57.1 µM; note: nearly all actives have a fitted effect of over 55% in size; note: potency is the fitted concentration of half-maximal effect
Method in brief: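 In 10 mM Tris-HCl pH 8.0 containing 0.01% Tween 20, linked NS2B-NS3 protease (25 nM final) is exposed to test compounds for 15 min. Cleavage of 1.5 microM Rhodamine110 substrate is tracked by fluorescence over 15 min.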

[5] = Vero cells viability qHTS for Zika virus inhibitors (AID 1347167); settings: cytotoxicity counter-screen (Zika); series mostly up to 45.9 µM
Method in brief: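 Cells seeded at 2.5 x 10^5 cells/mL in DMEM with 4% FBS and attached overnight at 37 degrees C, then exposed to compound for 24 to 48 hours. Viability read as ATP content by CellTiter Glo luminescence.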

[6] = Confirmatory screen GU Rhodamine qHTS for Zika virus inhibitors qHTS (AID 1347157); settings: purified enzyme assay, Rhodamine110 substrate fluorescence, 15 min; note: potency is the fitted concentration of half-maximal effect; nearly all actives have a fitted effect of over 70% in size
Method in brief: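 Noncovalent NS2B hydrophilic domain/NS3 protease complex (25 nM final) in 10 mM Tris-HCl pH 8.0, 0.01% Tween 20, preincubated 15 min with compounds (up to 114 microM), then 1.5 microM Rhodamine110 substrate. Fluorescence change over 15 min fitted to 4-parameter Hill.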

[7] = ZIKV-mCherry secondary qHTS for Zika virus inhibitors (AID 1347158); settings: Vero cells, ZIKV-mCherry infection imaging, 48-72 h; series mostly up to 49.2 µM; note: potency is the fitted concentration of half-maximal effect
Method in brief: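 Vero, 5,000 cells/well, o/n 37 °C; cpd pin-transferred in DMSO; ZIKV-mCherry MOI 1, 48-72 h 37 °C; 32% PFA stock fix, Hoechst; imaged 10x DAPI/mCherry; mCherry+ threshold 450 RFU; % infection.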

[8] = tested on: Zika virus NS2B-NS3 protease (linked); assay: 384 well plate NINDS AMC confirmatory qHTS for Zika virus inhibitors (AID 1347163); settings: Recombinant NS2B-NS3 protease, Ac-VKTGKR-AMC fluorescence; series mostly up to 1 mM; note: potency is the fitted concentration of half-maximal effect; nearly all actives have a fitted effect of over 50% in size
Method in brief: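 Linked NS2B-NS3 protease (final 5 nM, 30 nM or 60 nM) was preincubated with compounds (final up to 1 mM) for ~15 minutes. Ac-VKTGKR-AMC substrate (final 30 microM) then reacted for 25 minutes at room temperature in the dark. Fluorescence (ex 355/em 460 nm) was normalized to no-enzyme and no-inhibitor controls.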

[9] = tested on: Zika virus NS2B-NS3 protease (linked construct); assay: 384 well plate NINDS Rhodamine confirmatory qHTS for Zika virus inhibitors (AID 1347164); settings: rhodamine-110 peptide substrate fluorescence; series mostly up to 100 µM; note: top concentration of the series differs between compounds; nearly all actives have a fitted effect of over 65% in size
Method in brief: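 Cleavage of Ac-LKRR-Rhodamine 110 (10 microM final) by linked protease (final 5, 30 or 60 nM) was followed as fluorescence at 485/538 nm after 25 min, room temperature, dark. Compounds preincubated ~15 min.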

[10] = target: Lysine-specific demethylase 5B (Homo sapiens) (UniProt Q9UGL1); assay: Optimization screen for KDM5B Histone Demethylases FDH coupled qHTS against the LOPAC library (AID 1347166); settings: KDM5B demethylation, FDH-coupled NADH fluorescence (FDH is formaldehyde dehydrogenase); series mostly up to 57.5 µM
Chain of Lysine-specific demethylase 5B (Homo sapiens) (Q9UGL1 whole entry, looked up): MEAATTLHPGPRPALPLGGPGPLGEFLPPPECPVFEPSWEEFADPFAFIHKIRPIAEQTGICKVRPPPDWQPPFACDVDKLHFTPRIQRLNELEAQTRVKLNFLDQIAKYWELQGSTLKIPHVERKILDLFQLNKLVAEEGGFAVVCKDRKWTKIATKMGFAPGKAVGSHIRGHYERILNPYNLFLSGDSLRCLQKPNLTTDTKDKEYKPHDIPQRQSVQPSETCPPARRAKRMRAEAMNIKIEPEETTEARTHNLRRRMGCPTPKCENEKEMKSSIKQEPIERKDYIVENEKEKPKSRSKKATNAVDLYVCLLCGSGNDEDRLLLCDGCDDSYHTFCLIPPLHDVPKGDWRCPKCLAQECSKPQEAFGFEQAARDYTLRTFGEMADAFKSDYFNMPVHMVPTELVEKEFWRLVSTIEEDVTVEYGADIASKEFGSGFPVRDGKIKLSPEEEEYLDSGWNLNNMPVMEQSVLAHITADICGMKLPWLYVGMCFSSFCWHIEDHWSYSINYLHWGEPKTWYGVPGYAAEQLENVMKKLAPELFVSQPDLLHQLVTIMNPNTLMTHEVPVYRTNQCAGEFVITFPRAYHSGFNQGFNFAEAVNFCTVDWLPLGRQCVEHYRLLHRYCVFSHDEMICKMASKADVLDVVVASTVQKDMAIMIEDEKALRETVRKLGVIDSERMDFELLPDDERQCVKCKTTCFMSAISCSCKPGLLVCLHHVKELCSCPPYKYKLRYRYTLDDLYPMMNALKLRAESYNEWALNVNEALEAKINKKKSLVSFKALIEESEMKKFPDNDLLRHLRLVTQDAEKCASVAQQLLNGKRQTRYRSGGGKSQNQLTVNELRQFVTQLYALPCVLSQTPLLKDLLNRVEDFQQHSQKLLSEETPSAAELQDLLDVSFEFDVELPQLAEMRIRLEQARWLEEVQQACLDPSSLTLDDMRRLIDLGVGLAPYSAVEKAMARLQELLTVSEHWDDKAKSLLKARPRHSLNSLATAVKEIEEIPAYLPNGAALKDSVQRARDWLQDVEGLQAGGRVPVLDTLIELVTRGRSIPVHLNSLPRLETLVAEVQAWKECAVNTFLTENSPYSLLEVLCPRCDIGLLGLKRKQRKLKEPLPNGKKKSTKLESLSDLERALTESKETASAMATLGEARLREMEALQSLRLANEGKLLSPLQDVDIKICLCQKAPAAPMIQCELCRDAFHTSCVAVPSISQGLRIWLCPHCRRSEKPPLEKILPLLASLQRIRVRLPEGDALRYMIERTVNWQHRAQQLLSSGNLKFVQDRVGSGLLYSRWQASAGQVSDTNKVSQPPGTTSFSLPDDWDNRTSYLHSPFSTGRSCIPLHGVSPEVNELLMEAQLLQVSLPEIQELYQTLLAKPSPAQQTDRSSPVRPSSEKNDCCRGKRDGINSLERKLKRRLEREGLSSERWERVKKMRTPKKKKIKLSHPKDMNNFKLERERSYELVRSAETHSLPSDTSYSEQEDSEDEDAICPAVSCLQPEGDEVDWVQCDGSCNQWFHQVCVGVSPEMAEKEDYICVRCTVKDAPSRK
Method in brief: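 KDM5BDeltaAP (200nM final) preincubated 10 min with compound, then 12.5uM H3K4Me3, 25uM a-ketoglutarate, ascorbate, Fe(II), NAD+ and FDH added; 50mM HEPES pH 7.5, 0.01% Tween-20. NADH fluorescence (340/450 nm) change over 30 min, room temperature.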

CN[C@@H]1C[C@H]2O[C@@](C)([C@H]1OC)n1c3ccccc3c3c4c(c5c6ccccc6n2c5c31)C(=O)N[C@H]4O
Potency [1]: 21.5 µM (active)
Potency [2]: inactive

Cn1cc(-c2ccc3ncc(Cc4ccc5ncccc5c4)n3n2)cn1
Potency [1]: inactive
Potency [3]: inactive
Potency [4]: inactive

C[C@H]1COc2c(N3CCN(C)CC3)c(F)cc3c(=O)c(C(=O)O)cn1c23
Potency [1]: 27.1 µM (active) and 10.6 µM (active)
outcome [5]: inactive

Oc1ccc([C@@H]2Oc3ccc(O)cc3[C@@H]3CCC[C@@H]32)cc1
Potency [1]: inactive
Potency [4]: inactive

CC(O)(C#Cc1ccc2c(c1)N(c1nc(N)ncc1Cl)CC2)c1nccs1 (configuration not stated)
Potency [1]: inactive
Potency [4]: inactive

Oc1cc(-c2nc(-c3ccccc3)[nH]c2-c2ccncc2)ccc1Cl
Potency [1]: inactive
Potency [4]: inactive

C[C@@H](Cc1cc2c(c(C(N)=O)c1)N(CCCO)CC2)NCCOc1ccccc1OCC(F)(F)F
Potency [1]: inactive
Potency [3]: inactive
Potency [4]: inactive

CC(C)c1cc(C(C)C)c(CC(=O)NS(=O)(=O)Oc2c(C(C)C)cccc2C(C)C)c(C(C)C)c1
Potency [6]: 2.21 µM (active)
Potency [7]: 3.16 µM (active)
Potency [3]: 3.16 µM (active)
Potency [4]: 3.16 µM (active)
Potency [2]: 2.21 µM (active)
Potency [8]: 3.16 µM (active)
Potency [9]: inactive
outcome [5]: inactive

O=C(Nc1cc2cc[nH]c2cn1)c1ccccc1
Potency [1]: inactive
Potency [3]: inactive
Potency [4]: inactive

CN[C@H](CC(C)C)C(=O)N[C@H]1C(=O)N[C@@H](CC(N)=O)C(=O)N[C@@H]2C(=O)N[C@H]3C(=O)N[C@H](C(=O)N[C@H](C(=O)O)c4cc(O)cc(O)c4-c4cc3ccc4O)[C@H](O)c3ccc(c(Cl)c3)Oc3cc2cc(c3O[C@@H]2O[C@H](CO)[C@@H](O)[C@H](O)[C@@H]2O[C@H]2C[C@](C)(N)[C@H](O)[C@H](C)O2)Oc2ccc(cc2Cl)[C@H]1O
Potency [1]: inactive
outcome [10]: inactive

N#Cc1c(C2CCNCC2)cc(-c2c(O)cccc2OCC2CC2)nc1N
Potency [3]: inactive
Potency [4]: inactive

Cc1cncc2cccc(S(=O)(=O)N3CCCN(C(=O)CN)C[C@@H]3C)c12
Potency [1]: inactive
Potency [3]: inactive
Potency [4]: inactive

FC(F)(F)c1ccc(Nc2nc3ccc(Oc4ccnc(-c5ncc(C(F)(F)F)[nH]5)c4)cc3[nH]2)cc1
Potency [1]: inactive
Potency [4]: inactive

Cc1ncc(-c2ccnc(Nc3ccc(S(C)(=O)=O)cc3)n2)n1C(C)C
Potency [3]: inactive
Potency [4]: inactive

Cc1ccccc1C(=O)Nc1ccc(C(=O)N2CCCC(O)c3cc(Cl)ccc32)c(C)c1 (configuration not stated)
Potency [1]: inactive
Potency [3]: inactive
Potency [4]: inactive

CC(C)n1cnc2c(NCCc3ccc(O)cc3)nc(-c3csc4ccccc34)nc21
Potency [1]: inactive
Potency [4]: inactive

COc1ccc(S(=O)(=O)Nc2cccnc2Nc2ccc(O)cc2)cc1
Potency [1]: inactive
Potency [3]: inactive
Potency [4]: inactive

O=c1[nH]c(=O)n([C@H]2C[C@@H](O)[C@@H](CO)O2)cc1C=CBr
Potency [1]: inactive
outcome [10]: inactive

CC(C)(N)c1ccc(-c2nc3ccccc3nc2-c2ccccc2)cc1
Potency [3]: inactive
Potency [4]: inactive

CCC[C@H]1C[C@H](C(=O)N[C@@H]([C@@H]2O[C@@H](SC)[C@@H](O)[C@@H](O)[C@@H]2O)[C@H](C)Cl)N(C)C1
Potency [1]: inactive
Potency [3]: inactive
Potency [4]: inactive

O=C(O)c1ccc(Nc2ncc3c(n2)-c2ccc(Cl)cc2C(c2c(F)cccc2F)=NC3)cc1
Potency [3]: 8.91 µM (active)

CS(=O)(=O)N1CCc2c(-c3cnc(N)nc3)nc(N3CCOCC3)nc21
Potency [1]: inactive
Potency [3]: inactive
Potency [4]: inactive
